About 83,000 compounds went through this panel and 20% of them were active in at least one assay; those are over-represented in the sample as a whole.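 Compound tested at a single concentration for 48 hours in 96-well plates; a percent growth value below 10 was scored as active.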 A number with no mark means an inactive call. Active and inactive are the calls of the source.

For the test, the system named is HL-60(TB) leukemia. Description: NCI-60 one-dose screen, 48 h (100 = growth as untreated, 0 = no growth, -100 = all killed). The conditions noted are these: 10 µM unless noted.
As to `Nc1c(C(=O)Nc2cccc3c2OCCO3)sc2nc3c(cc12)CN(Cc1ccccc1)CC3`, the growth was 19.1%.

With `CC/C=C\C[C@H]1C/C=C2/C(=O)C(Cl)=C[C@@H]2C/C=C\CCCC(=O)O1`, the growth was -6.91% (active).

On to `CCOC(=O)Nc1cc2c(c(N)n1)N=C(c1ccccc1)CO2`, for which the growth is -0.963% (active).

As to `Nc1nc(=O)n([C@H]2CC=C(CO)O2)cc1F`, the growth was 88%.

On to `O=S(=O)(Nc1ccc(I)cc1F)c1ccc(-c2cnc(C3CC3)o2)cc1`, for which the growth was 17.1%.

`CC(C)CSc1nc(NN)c(C#N)c(-c2ccccc2)n1`: the growth is 106%.

As for `Cc1cc(C)c2nc(Nc3nc(C)c(C)c(=O)[nH]3)nc(C)c2c1`, the growth is -10.2% (active).

With `Cc1ccc(Sc2sc(-c3ccccc3)nc2[P+](c2ccccc2)(c2ccccc2)c2ccccc2)cc1`, the growth is -40.5% (active).

With `CCN1C(=O)N(CC)C2C1NN=c1s/c(=C\c3ccc([N+](=O)[O-])cc3)c(=O)n12` (stereo not given), the growth was -37.9% (active).

Regarding `COC(=O)c1nc(-c2ccccc2)oc1S(=O)(=O)N1CCN(c2ccc(OC)cc2)CC1`, the growth is 21.8%.

Take `CCN(CC)c1ccc2cc(C(Nc3ccc(C)cc3)c3nnnn3C(C)(C)C)c(=O)oc2c1` (stereo not given): the growth was 89%.

On to `ClC1=NC(Cl)C(Cl)=N/C1=N\c1ncn[nH]1` (stereo not given), for which the growth was -64.6% (active).

`Cc1cc2cc3c(=O)[nH]c(=O)cc-3n(CC(O)C(O)C(O)CO)c2cc1C` (stereo not given): the growth is 102%.

On to `C[C@H]1C(=O)N2c3ccccc3[C@@]3(O)C[C@@H](n4cnc5ccccc5c4=O)C(=O)N1[C@@H]23`, for which the growth was 64.6%.

For the compound `COc1cc2ccc(C(C)=O)cc2cc1OC`, the growth was 133%.

In the case of `Nc1nccc(=S)[nH]1`, the growth is 79.9%.

As to `O=C1c2cc(Cl)ccc2Oc2cc([N+](=O)[O-])ccc2N1c1ccc(F)cc1F`, the growth was 76%.

Turning to `Cc1noc(C)c1-c1ccc2nc(NC(=O)[C@H]3CCN(C#N)C3)cn2c1`, the growth is 95.9%.

Consider `Nc1nc(OCc2ccccc2)c2[nH]cnc2n1`, for which the growth is 62.7%.

As to `COc1ccccc1CNCCCCCCCCCCCCN1C(=O)c2ccc3c4c(ccc(c24)C1=O)C(=O)N(CCCCCCCCCCCCNCc1ccccc1OC)C3=O`, the growth is 85.8%.

With `CC1(C)OC(=O)C(=Cc2ccccc2Br)C(=O)O1`, the growth was 98.5%.

On to `O=c1c(F)cn(Cc2ccccc2CCl)c(=O)n1Cc1ccccc1CCl`, for which the growth is -63.6% (active).

On to `CSc1nc(C)c([N+](=O)[O-])c(N)n1`, for which the growth is 90.2%.

Take `COC(=O)C1=NNC(=S)N(c2cc(C)[nH]n2)C(=O)C1`: the growth was 100%.

For the compound `O=C(CN1C(=O)/C(=C\c2ccc(Cl)cc2)SC1=S)Nc1ncc(Cc2ccc(Cl)cc2)s1`, the growth was 102%.

For `Brc1cccc(-c2cc(-c3ccc4c(c3)OCCCO4)[nH]n2)c1`, the growth is 47.7% [25 µM].

As for `CSc1ncnc2c1ncn2C1CCCO1` (stereo not given), the growth was 99.9%.

As to `COC(=O)C(=Cc1ccccc1[N+](=O)[O-])C(=O)OC`, the growth was -48% (active).

Take `C=C1C(=O)O[C@H]2[C@H]1CC/C(Cn1cc(-c3ccsc3)nn1)=C\CC[C@@]1(C)O[C@@H]21`: the growth was -23.5% (active).

Consider `COc1ccc(OC)c(C2C(C#N)=C(N)Oc3cc(O)ccc32)c1` (stereo not given), for which the growth was 88.6%.

On to `CC1=C(C(=O)Nc2ccc(F)cc2)C(c2ccccc2)C2=C(CC(C)(C)CC2=O)N1` (stereo not given), for which the growth is 76%.

Take `c1coc2occoc=2o1`: the growth is 102%.

Consider `CCCCCCCCNc1cc2c3c(c1)CCCN3CCC2`, for which the growth is -3.66% (active).

With `CS(=O)(=O)Nc1ccc(Nc2c3ccccc3nc3cc(Cl)ccc23)cc1`, the growth was -1.97% (active).

As to `C/C(CC(C)C)=N/NC(N)=S`, the growth is 86.5%.

As for `O=C(CNC1CCCCC1)Nc1ccc(-c2nc3ccccc3s2)cc1`, the growth is 66.8%.

Regarding `C=C(C)[C@@H]1CC[C@]2(C(N)=O)CC[C@]3(C)[C@H](CC[C@@H]4[C@@]5(C)CC[C@H](O)C(C)(C)[C@@H]5CC[C@]43C)[C@@H]12`, the growth was 1.17% [100 µM] (active).

Regarding `O=C1C(Cl)C(c2ccccc2Cl)N1n1cnnc1` (stereo not given), the growth is 109%.

As for `CC(=O)Oc1ccc(C)cc1C`, the growth is 95%.

For `S=c1ssnc1-c1cccs1`, the growth was 95.1%.

The record behind these values is PubChem BioAssay (NCI).
